The list is not random: actives were taken first. Their share in the collection is about 19%.
TDP1 cell noCPT = qHTS for Inhibitors of human tyrosyl-DNA phosphodiesterase 1 (TDP1): qHTS in cells in absence of CPT; DT40 Tdp1-/- hTDP1 cells, no CPT, ATP luminescence, 48 h; Potency, µM (doses to about 46.2 µM), usual class: inhibitors; actives 15% (n = 420,000); note: nearly all actives have a fitted effect of over 55% in size
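Cells were dispensed at 400 per well, compounds added by pin tool, plates incubated ≥48 hr at 37 °C, then CellTiter-Glo added for 30 min at room temperature before luminescence reading. Line: DT40 Tdp1-/- complemented with hTDP1; camptothecin omitted.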
KB-V1 MDR tox = kills drug-selected multidrug resistant KB-V1 cells; Potency, µM (highest dose often 46.1 µM), most hits filed as cytotoxic; actives 3.4% (n = 400,000); KB-V1 MDR cells viability, CellTiter-Glo, 72 h; AID 1347076; note: nearly all actives have a fitted effect of over 60% in size
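Cells of the MDR subline KB-V1 are plated, dosed with compound at multiple concentrations, and incubated 72 h at 37 degrees C; CellTiter-Glo is then added and luminescence read after 10 min.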
HT1080 IDH1KD tx = HT-1080 IDH1 knockdown cell toxicity (counter line); HT-1080 IDH1 knockdown viability, ATP luminescence, 48 h; Potency, µM (highest dose often 46.1 µM), hits mostly cytotoxic; actives 2% (n = 360,000)
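Cytotoxicity counter-line: IDH1KD HT-1080, 48 h, CellTiter-Glo. Curves classed by r2, magnitude and activity.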
HT1080NT lethal = kills 2HG-producing HT-1080-NT fibrosarcoma cells | HT-1080-NT fibrosarcoma viability, CellTiter-Glo ATP luminescence, 48 h | Potency, µM (highest dose often 46.1 µM), actives largely listed as cytotoxic | actives 1.6% (n = 360,000);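 note: NT is the 2HG producing partner of a matched IDH1 knockdown line; nearly all actives have a fitted effect of over 55% in size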
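Luminescent CellTiter-Glo readout after 48 hours of compound exposure at 37 degrees C defined viability of HT-1080-NT cells. Activity was normalized to DMSO wells and cell-free media wells; concentration-response curves were fitted and assigned curve classes.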
KB-3-1 cytotox = KB-3-1 parental cell cytotoxicity; actives 1.4% (n = 400,000); AID 1347075; Potency, µM (highest dose often 46.1 µM), most hits filed as cytotoxic; KB-3-1 viability, CellTiter-Glo ATP luminescence, 72 h; note: nearly all actives have a fitted effect of over 60% in size
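Parental KB-3-1 adenocarcinoma cells in phenol-red-free DMEM with 10% FBS were pin-treated with compounds at several concentrations, incubated 72 h at 37 °C, and viability read by CellTiter-Glo luminescence; concentration-effect curves were fitted after normalization.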
DT40 TDP1 CPT = DT40-hTDP1 cell growth loss with CPT. chicken DT40 Tdp1-/-;hTDP1 cells + 20 nM CPT, ATP luminescence, 48 h. Potency, µM (doses to about 46.2 µM), hits mostly inhibitors. actives 12% (n = 420,000); note: nearly all actives have a fitted effect of over 55% in size
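Cell growth measured by CellTiter-Glo luminescence after a minimum 48 h, 37 C compound exposure with 20 nM CPT in Tdp1-knockout DT40 cells stably expressing hTDP1, seeded 400/well; qHTS titration format.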
Of the large screens only hits and unclear results are named; the others gave an inactive call. Calls come from the whole dose curve; as a rule, active = well fitted curve in the direction sought with a large enough effect; inconclusive = small, poorly fitted or top-dose-only effect, or another doubt; inactive = no such curve, though single readings can be large; an effect the other way counts as inactive or inconclusive.

Cc1ccc(OCC(=O)O)c(-n2nc3ccccc3n2)c1	KB-V1 MDR tox inconclusive
COc1ccc(CCN2C(=O)c3[nH]nc(-c4ccccc4O)c3C2c2ccccc2)cc1OC (stereo not drawn)	TDP1 cell noCPT 21µM, KB-V1 MDR tox 23µM, HT1080 IDH1KD tx 33µM, HT1080NT lethal inconclusive, KB-3-1 cytotox 16µM, DT40 TDP1 CPT 18µM
O=C(O)C(Cc1ccnc2ccccc12)=NO	HT1080NT lethal inconclusive, KB-3-1 cytotox inconclusive
COc1cc(/C=C(\C#N)c2nc3ccccc3[nH]2)cc(Br)c1OCc1ccccc1	TDP1 cell noCPT 20.6µM, HT1080 IDH1KD tx inconclusive, HT1080NT lethal inconclusive, DT40 TDP1 CPT 18.4µM
Cn1nnnc1SCCCNCc1ccccc1OCc1ccc(Cl)cc1	TDP1 cell noCPT 23µM, DT40 TDP1 CPT 18µM (no result: KB-V1 MDR tox, HT1080 IDH1KD tx, HT1080NT lethal, KB-3-1 cytotox)
CCN1CCN(C(=O)CN(c2cccc(Br)c2)S(=O)(=O)c2ccccc2)CC1	none
C=CCNC(=O)c1cc(-c2ccccc2)sc1N	TDP1 cell noCPT inconclusive, DT40 TDP1 CPT inconclusive
Cc1ccccc1OCC(O)COc1ccccc1C	TDP1 cell noCPT 20.6µM, HT1080NT lethal inconclusive, DT40 TDP1 CPT inconclusive
CS(=O)(=O)c1ccc(Nc2nc(C(N)c3ccccc3Cl)cs2)cc1 (stereo not drawn)	TDP1 cell noCPT inconclusive, KB-V1 MDR tox inconclusive, HT1080 IDH1KD tx inconclusive, KB-3-1 cytotox inconclusive, DT40 TDP1 CPT inconclusive
Cc1ccc2nc(-c3cccnc3SCC(=O)N3c4ccccc4CC3C)[nH]c2c1 (stereo not drawn)	TDP1 cell noCPT inconclusive, DT40 TDP1 CPT inconclusive
Cc1ccc(-n2ncc(C(=O)NC3CCN(Cc4ccccc4)CC3)c2C2CCN(C(=O)OC(C)(C)C)CC2)cc1C	TDP1 cell noCPT 14.6µM, DT40 TDP1 CPT 20.6µM (no result: HT1080 IDH1KD tx, HT1080NT lethal)
CC1=C/C(=N\OC(=O)/C=C/c2ccccc2)C(C)=CC1=O	TDP1 cell noCPT inconclusive, DT40 TDP1 CPT 23µM
O=C(Nc1ccc2c(c1)OCCO2)C(c1ccccc1)n1c(=O)c(-c2ccco2)nc2ccccc21 (stereo not drawn)	TDP1 cell noCPT inconclusive, DT40 TDP1 CPT 4.1µM
Cc1cccc(C)c1N1C(=O)c2ccccc2NC(=O)C1C(=O)Nc1ccc2c(c1)OCCO2 (stereo not drawn)	none
CN(Cc1ccccc1)Cc1ccccc1C(O)c1ccccc1 (stereo not drawn)	TDP1 cell noCPT inconclusive, DT40 TDP1 CPT inconclusive
Cc1ccc2nc(-c3ccccc3C)oc(=O)c2c1	none
COc1ccc(N=C2NC(=O)/C(=C\C=C\c3ccco3)S2)cc1	TDP1 cell noCPT inconclusive, DT40 TDP1 CPT inconclusive
Cc1ccc(NC(=O)CSc2nncc3ccccc23)cc1	none
CCCCN(C)C(=O)C1CCCN(c2ncnc3onc(C)c23)C1 (stereo not drawn)	TDP1 cell noCPT 1.84µM, KB-3-1 cytotox inconclusive, DT40 TDP1 CPT 5.17µM (no result: HT1080 IDH1KD tx, HT1080NT lethal)
CCN1CCN(C(c2ccccc2OC)c2nnnn2C2CCCCC2)CC1 (stereo not drawn)	none
Cc1cccc(C)c1NC(=S)N=Nc1c(O)n(C)c2ccc(S(=O)(=O)N3CCOCC3)cc12	TDP1 cell noCPT 4.1µM, KB-V1 MDR tox 3.7µM, KB-3-1 cytotox inconclusive, DT40 TDP1 CPT 2.6µM
Cc1ccc(C2(c3noc(CN(C)Cc4cnn(C)c4)n3)CCCC2)cc1	TDP1 cell noCPT inconclusive, KB-V1 MDR tox inconclusive, DT40 TDP1 CPT 20.6µM
O=C1C[C@@H]2c3c(cccc3CN1Cc1ccc(Cl)cc1)C[C@@H](O)[C@H]2O	none
CCC(=O)Nc1ccc(-c2nnc(SCc3ccccc3)n2C)cc1	none (no result: HT1080 IDH1KD tx, HT1080NT lethal)
O=C(Nc1cccc(S(=O)(=O)N2CCCCC2)c1)c1ccc2ccccc2n1	TDP1 cell noCPT 20.6µM, DT40 TDP1 CPT 29.1µM
CC1CCC(CN2C(Nc3ccccc3)=NC[C@@H]2Cc2ccccc2)CC1 (stereo partly drawn)	TDP1 cell noCPT 7.3µM, HT1080NT lethal inconclusive, DT40 TDP1 CPT inconclusive

Screening data from PubChem.
